# According to PubChem BioAssay AID2553 (Johns Hopkins Ion Channel Center, 2010):
# Out of some 310,000 compounds screened, about 3,300 (1.1%) were called active.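 How the source made its calls: active means B-score under library mean minus 3 SD, initial fluorescence not abnormally high, positive integrated signal ratio; inactive means the rest.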 Many of the other results were omitted from the sample, so actives are more common in it than they were.
# Biological target: Short transient receptor potential channel 6 (Mus musculus) (UniProt Q61143)
# Sequence (Q61143 whole entry, looked up): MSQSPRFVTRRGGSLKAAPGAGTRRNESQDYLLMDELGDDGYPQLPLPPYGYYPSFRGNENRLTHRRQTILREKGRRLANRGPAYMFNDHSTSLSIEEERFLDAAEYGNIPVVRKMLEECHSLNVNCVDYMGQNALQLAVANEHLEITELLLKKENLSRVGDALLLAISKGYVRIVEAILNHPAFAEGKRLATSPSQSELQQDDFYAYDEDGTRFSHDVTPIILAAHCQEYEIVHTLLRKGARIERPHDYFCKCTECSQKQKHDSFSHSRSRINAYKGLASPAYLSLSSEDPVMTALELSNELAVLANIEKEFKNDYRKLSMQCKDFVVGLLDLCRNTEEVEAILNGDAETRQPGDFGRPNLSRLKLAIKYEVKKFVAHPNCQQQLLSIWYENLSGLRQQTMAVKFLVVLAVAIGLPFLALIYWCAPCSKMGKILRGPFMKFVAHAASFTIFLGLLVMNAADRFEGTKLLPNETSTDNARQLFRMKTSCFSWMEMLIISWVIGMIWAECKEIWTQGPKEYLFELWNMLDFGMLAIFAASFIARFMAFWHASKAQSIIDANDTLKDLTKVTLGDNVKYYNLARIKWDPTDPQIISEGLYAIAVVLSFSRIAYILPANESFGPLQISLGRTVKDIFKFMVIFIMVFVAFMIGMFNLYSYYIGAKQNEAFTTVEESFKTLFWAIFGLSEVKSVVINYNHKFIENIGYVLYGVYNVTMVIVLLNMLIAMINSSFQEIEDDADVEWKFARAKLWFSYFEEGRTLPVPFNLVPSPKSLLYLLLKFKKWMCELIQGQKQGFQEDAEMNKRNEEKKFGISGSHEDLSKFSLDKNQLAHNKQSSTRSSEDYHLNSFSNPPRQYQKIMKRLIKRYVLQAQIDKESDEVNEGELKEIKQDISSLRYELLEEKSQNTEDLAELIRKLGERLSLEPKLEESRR
# Experiment: mouse TRPC6 channel inhibitors, primary screen, cell-based, HEK293, membrane potential dye (AID 2553);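 on B-score: B-score derived from integrated fluorescence ratio over the kinetic read; more negative B-score means stronger inhibition of depolarization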
# Conditions: ACh-evoked depolarization, at 10 µM; active compounds read low
row,SMILES,B-score
1,Cc1cc(OCCCC(=O)NCCN2C(=O)S/C(=C\c3cccnc3)C2=O)ccc1Cl,inactive
2,Cc1ccc(NC(=S)N(CCCN2CCCC2)Cc2cccn2Cc2ccc(Cl)cc2)cc1,-5.03 (active)
3,COc1ccc(NC(=S)N2N=CCC2c2ccccc2)cc1 (centres undefined),inactive
4,CCCn1nc(NC(=O)C(C)C)c2cc3cc(OC)ccc3nc21,inactive
5,S=c1[nH]c2ccccc2c2ccccc12,inactive
6,Cc1ccc(S(=O)(=O)N2CCN(c3ccccc3)CC2)cc1C,inactive
7,CCOc1ccccc1NC(=S)N1CCN(c2cccc(C)c2C)CC1,inactive
8,CC(=O)c1cc(C#N)c(SCC(=O)Nc2nccs2)nc1C,inactive
9,Cc1ccc(S(=O)(=O)N(c2cccc(C)c2)C2CCS(=O)(=O)C2)cc1 (centres undefined),inactive
10,COc1ccc(C(C#N)Nc2ccc(C)cc2)cc1 (centres undefined),inactive
11,CC(C)c1ccc(NC(=O)Cn2ncc3ccccc32)cc1,-5.5 (active)
12,O=C(NCCc1ccccc1)c1ccc2c(c1)N(Cc1ccccc1)CCS2,inactive
13,CC(C)c1cc(C(=O)N/N=C/c2ccoc2)c(O)c(C(C)C)c1,inactive
14,Cc1ccc(NC(=O)CCOc2ccccc2)cc1S(=O)(=O)Nc1ccccc1Cl,inactive
15,Cc1ccc(NC(=O)[C@H](Cc2ccccc2)NC(=O)C2CCNCC2)cc1,inactive
16,O=C1N(c2ccc(Cl)cc2)C(c2ccc(Cl)cc2)N2CCCN12 (centres undefined),inactive
17,Cc1ccc2nc3c(cc(C(=O)NCCc4ccccc4)c(=N)n3CC3CCCO3)c(=O)n2c1 (centres undefined),inactive
18,CCCC(=O)Nc1ccc(C(=O)NCCCn2ccnc2)cc1,-6.02 (active)
19,COc1ccc(-c2nonc2NC(=O)c2oc3ccc(F)cc3c2C)cc1OC,inactive
20,CC(Nc1nc(N2CCN(CCO)CC2)nc2ccccc12)c1ccccc1 (centres undefined),inactive
21,CC(NC(=O)CCC(=O)N1CCN(S(=O)(=O)c2ccc(Cl)cc2)CC1)c1ccccc1 (centres undefined),inactive
22,O=C(NNS(=O)(=O)c1ccccc1)c1cnn(-c2ccc(Cl)cc2)c1C(F)(F)F,inactive

row,SMILES,B-score
1,CCCCCCCCCCOC(=O)C[N+](C)(C)CC1CCCCC1O (centres undefined),-9.01 (active)
2,CCCCOC(=O)CCCc1ccc([N+](=O)[O-])cc1[N+](=O)[O-],inactive
3,CCCCN(C)CCCNC(=O)c1cc(-c2cccs2)nc2ccccc12,-6.6 (active)
4,CN(C)CCCN(C(=O)c1ccc(S(=O)(=O)N2CCCCCC2)cc1)c1nc2cc3c(cc2s1)OCCO3,inactive
5,CCC(C)NCCOCCOc1ccc(Br)cc1C (centres undefined),-5.27 (active)
6,CC(C)C(=O)N1c2ccccc2NC2=C(C(=O)CCC2)C1c1ccc(N(C)C)cc1 (centres undefined),inactive
7,CCCCN(CCCC)CC(O)Cn1c2ccccc2c(=O)c2ccccc21 (centres undefined),-5.74 (active)
8,COc1cc(OC)cc(C(=O)NCCCn2ccnc2)c1,inactive
9,COCCCN1C(=O)C(=O)/C(=C(/O)c2ccc(S(=O)(=O)N3CCOCC3)cc2)C1c1ccc(F)cc1 (centres undefined),inactive
10,Cc1cccc(NC(=S)NCCN(C2CCCCC2)C2CCCC2)c1,-5.75 (active)
11,O=C(NCc1ccncc1)NC12CC3CC(CC(C3)C1)C2,inactive
12,Cc1nc(NCCN)c(C#N)c2c1COC(C)(C)C2,inactive
13,COC(=O)Cn1c2ccc(C)cc2c2nc(C)sc21,inactive
14,CC(=O)Oc1cccc(C(=O)Nc2ccccc2NC(=O)c2cccc(OC(C)=O)c2)c1,inactive
15,COc1ccc(/C=C/C(=O)OCC(=O)NCc2cccs2)cc1OC,inactive
16,COc1ccc(NC(=O)CN(C)C(=O)c2ccc(COc3ccccc3)o2)cc1,inactive
17,Cc1cc(=O)[nH]c(SCc2ccc(Cl)cc2)n1,inactive
18,O=C1c2ccccc2C(=O)c2c1cccc2N1CCN(Cc2ccccc2)CC1,-9.75 (active)
19,CC(=O)c1ccc(S(=O)(=O)Nc2ccc(C(=O)NCC(c3ccccc3)N(C)C)cc2)cc1 (centres undefined),inactive
20,CN(C)C(CNC(=O)c1cccc(S(=O)(=O)Nc2ccc(Br)cc2)c1)c1ccco1 (centres undefined),inactive
21,O=C(c1ccc(-n2cnnn2)cc1)N1CCN(C(c2ccccc2)c2ccccc2)CC1,-5.27 (active)
22,Nc1nc(-c2ccccc2)cc(-c2ccccc2)n1,inactive

row,SMILES,B-score
1,O=C(NCCCN1CCCCC1)C1CCCN(c2ncnc3c2nc2n3CCCCC2)C1 (centres undefined),inactive
2,Cc1ccccc1NC(=O)CNc1ccccc1N1CCCCC1,-6.42 (active)
3,S=C(Nc1ccc(Cl)cc1Cl)N1CCCC1,inactive
4,CN1CCN(c2ccc(NC(=O)c3ccccc3)cc2)CC1,inactive
5,CCOC(=O)N1CCN(C(=O)c2ccc3c(c2)N(Cc2ccc(C)cc2)CCS3)CC1,-7.3 (active)
6,CCOc1ccccc1-c1cc(C(=O)N/N=C(\C)c2cccnc2)c2ccccc2n1,inactive
7,Clc1ccc(C2=CSC3=Nc4cccc5cccc(c45)N23)cc1,inactive
8,CCOC(=O)N1CCC(N2Cc3cccc(C(=O)Nc4ccc(S(=O)(=O)N(CC)CC)cc4)c3C2=O)CC1,inactive
9,COc1ccc(C)cc1S(=O)(=O)Nc1cc2c3c(c1)CCC(=O)N3CCC2,inactive
10,CCCCc1nc(NCCN)c(C#N)c2c1CSC(C)(C)C2,-5.09 (active)
11,COc1ccc(CC(=O)Nc2c(C(N)=O)oc3ccccc23)cc1,inactive
12,O=S(=O)(c1ccc(Cl)s1)N1CCC2(CC1)OCCO2,inactive
13,O=C(COC(=O)CC1CC2CCC1C2)NC(=O)NC1CCCC1 (centres undefined),inactive
14,CN(CC(=O)Nc1ccc(N2CCOCC2)cc1)CC(=O)Nc1ccccc1[N+](=O)[O-],inactive
15,COC(=O)C1=C(C)N(C)C(=S)NC1c1cc(OC)ccc1OC (centres undefined),inactive
16,COC(=O)c1ccccc1NC(=O)C1CC(=O)N(c2ccc(OC)cc2)C1 (centres undefined),inactive
17,COc1ccc(COCCN2CCN(S(=O)(=O)c3ccccc3)CCC2=O)cc1,inactive
18,O=C(NCCc1ccccc1Cl)C1CCC(=O)N(CCCc2ccccc2)C1 (centres undefined),inactive
19,N#C/C(=C1/CCCN1)c1ccccn1,inactive
20,Cc1ccccc1CS(=O)(=O)CC1(O)CCN(C(=O)c2cccc(C(F)(F)F)c2)CC1,inactive
21,CC(C)NC(=O)COCc1cc(-c2ccc3c(c2)OCO3)on1,inactive
22,Cc1ccc(F)cc1NC(=O)N1CCCN(c2ccc(C(F)(F)F)cn2)CC1,inactive

row,SMILES,B-score
1,CCCc1cc(=O)oc2c(C)c(O)c(CN3CCCCC3)cc12,-5.62 (active)
2,OCCN1CCN(c2nnc(-c3ccccc3)c3ccccc23)CC1,inactive
3,Cc1cc(Nc2ccc(C(=O)N3CCCCC3)cc2)c2cccc(C)c2n1,inactive
4,Cc1c(C(=O)c2cccc([N+](=O)[O-])c2)c2ccccn2c1CCC#N,inactive
5,Cc1nc(-c2ccc(F)cc2)c(CC(=O)Nc2cccc(S(=O)(=O)N3CCOCC3)c2)s1,inactive
6,Cc1c(C(=O)N(C)CCc2cnn(C)c2)oc2c(F)cccc12,inactive
7,C=C(C)Cn1c(C)cc(C)c(S(=O)(=O)c2ccccc2C)c1=O,inactive
8,COc1ccccc1C1SCCN1C(=O)c1ccc([N+](=O)[O-])cc1 (centres undefined),-9.98 (active)
9,Cn1c(=O)c2c(nc(NCCNC(=O)c3ccco3)n2Cc2ccccc2F)n(C)c1=O,inactive
10,CCOC(=O)N1CCN(C(=O)COc2ccc(Br)cc2)CC1,inactive
11,CC(=O)NC(C)c1nc2ccccc2n1Cc1ccccc1F (centres undefined),inactive
12,CC(C)c1ccc(S(=O)(=O)N2CCN(C(=O)c3ccc(N4CCCC4)c([N+](=O)[O-])c3)CC2)cc1,inactive
13,Fc1c(F)c(C(F)(F)F)c(F)c(F)c1N1CCN(c2ccc3nnc(C(F)(F)F)n3n2)CC1,inactive
14,CN1CCN(c2ccc([N+](=O)[O-])c(Sc3nc4ccccc4[nH]3)c2)CC1,-5.53 (active)
15,NC(=O)c1cc2ccccc2o/c1=N/NC(=O)c1cccc(F)c1,inactive
16,Cc1ccc(NC(=S)N(CCCN2CCC(C)CC2)Cc2ccco2)cc1,inactive
17,COc1ccc(/C=C/CN2CCCC(C(=O)c3cc(F)ccc3F)C2)cc1 (centres undefined),inactive
18,Cc1ccc2c(c1)C1CN(C)CCC1N2C(=S)Nc1ccc(OC(F)F)cc1 (centres undefined),inactive
19,COC(=O)c1c(-c2cccs2)csc1NC(=O)CSc1ncnc2sc(C)c(C)c12,inactive
20,O=C(Nc1cccc(Cl)c1N1CCOCC1)c1cccnc1,inactive
21,Cc1ccc2nc(C)c3c(c2c1)N(c1ccccc1)CC3,-8.61 (active)
22,CSCCC(NC(=O)c1ccc(=O)n(C)n1)c1nc2ccccc2[nH]1 (centres undefined),-4.99 (active)

row,SMILES,B-score
1,O=C1c2ccccc2C(=O)c2c1cccc2N1CCN(C/C=C/c2ccccc2)CC1,inactive
2,O=C(N/N=C\C1CC=CCC1)c1ccc(Br)o1 (centres undefined),inactive
3,CN(CC(=O)Nc1ccccc1[N+](=O)[O-])Cc1ccc(Br)cc1,-5.44 (active)
4,CCCCCOC(=O)c1ccc(N2C(=O)C3C4C=CC(C4)C3C2=O)cc1 (centres undefined),inactive
5,CN(C(=O)COc1nnc(-c2cccs2)c(-c2cccs2)n1)c1ccccc1,inactive
6,Cn1c(NC(=O)c2ccc3c(c2)OCO3)cc(=O)n(C)c1=O,inactive
7,CCN(C(=O)Cc1c(C(=O)O)n(CC)c2ccccc12)c1ccccc1C,inactive
8,O=C(c1cnc(Cl)c(Cl)c1)N1CCN(S(=O)(=O)c2ccc(F)cc2)CC1,inactive
9,COc1cc(/C=C/C(=O)N2c3ccccc3Sc3ccc(C(F)(F)F)cc32)cc(OC)c1OC,inactive
10,COc1cccc(NC(=O)C/C(C)=N/NC(=O)C2CCCCC2)c1,inactive
11,CC(Nc1nc(N2CCCC2)nc2ccccc12)c1ccccc1 (centres undefined),-6.87 (active)
12,CN1CCN(C(=O)c2ccc(NS(=O)(=O)c3ccccc3)cc2)CC1,inactive
13,O=C(CCN1CCCO1)N1CCCC(N2CCN(c3cccc(C(F)(F)F)c3)CC2)C1 (centres undefined),inactive
14,COc1cc2c(cc1OC)C(c1cccc([N+](=O)[O-])c1)=NCC2,inactive
15,Cc1cc(Br)ccc1NC(=O)CN(C)C(=O)CN1C(=O)NC2(CCCC2)C1=O,inactive
16,Cc1cccc(N2CCN(C(C)C(=O)N3CCc4ccccc43)CC2)c1C (centres undefined),inactive
17,CCN(CC)S(=O)(=O)c1ccc(N2CC(C(=O)NCc3cccnc3)CC2=O)cc1 (centres undefined),-6.5 (active)
18,CCOC(=O)CNC(=O)N1c2ccccc2Sc2ccccc21,inactive
19,NC(=O)COc1ccc(/C=N/NC(=O)C2CCCN2S(=O)(=O)c2ccc(Cl)cc2)cc1 (centres undefined),inactive
20,CCc1ccccc1NC(=O)CSc1nnc([C@@H](NC(=O)OC(C)(C)C)C(C)CC)o1 (some centres undefined),inactive
21,Cc1ccccc1N1CCN(S(=O)(=O)c2ccc3ccccc3c2)CC1,inactive
